Laboratory results from paper PMC4336329 (PLoS ONE, 2015).
Hit rate of the full screen: of about 310,000 compounds, about 14,000 (4.5%) showed an effect of 50% or more. Effects have a minus sign here. Only a selection was taken, and strong results are over-represented in it overall.
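Further: peak tail current of the secondary pulse compared with the same well before compound.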

What follows are molecules tested against human ether-à-go-go-related gene (hERG) potassium channel (human, UniProt Q12809) (assay: primary screen, population patch clamp on CHO cells stably expressing hERG; higher = less effect of the substance).
Chain of human ether-à-go-go-related gene (hERG) potassium channel (Q12809 whole entry, looked up): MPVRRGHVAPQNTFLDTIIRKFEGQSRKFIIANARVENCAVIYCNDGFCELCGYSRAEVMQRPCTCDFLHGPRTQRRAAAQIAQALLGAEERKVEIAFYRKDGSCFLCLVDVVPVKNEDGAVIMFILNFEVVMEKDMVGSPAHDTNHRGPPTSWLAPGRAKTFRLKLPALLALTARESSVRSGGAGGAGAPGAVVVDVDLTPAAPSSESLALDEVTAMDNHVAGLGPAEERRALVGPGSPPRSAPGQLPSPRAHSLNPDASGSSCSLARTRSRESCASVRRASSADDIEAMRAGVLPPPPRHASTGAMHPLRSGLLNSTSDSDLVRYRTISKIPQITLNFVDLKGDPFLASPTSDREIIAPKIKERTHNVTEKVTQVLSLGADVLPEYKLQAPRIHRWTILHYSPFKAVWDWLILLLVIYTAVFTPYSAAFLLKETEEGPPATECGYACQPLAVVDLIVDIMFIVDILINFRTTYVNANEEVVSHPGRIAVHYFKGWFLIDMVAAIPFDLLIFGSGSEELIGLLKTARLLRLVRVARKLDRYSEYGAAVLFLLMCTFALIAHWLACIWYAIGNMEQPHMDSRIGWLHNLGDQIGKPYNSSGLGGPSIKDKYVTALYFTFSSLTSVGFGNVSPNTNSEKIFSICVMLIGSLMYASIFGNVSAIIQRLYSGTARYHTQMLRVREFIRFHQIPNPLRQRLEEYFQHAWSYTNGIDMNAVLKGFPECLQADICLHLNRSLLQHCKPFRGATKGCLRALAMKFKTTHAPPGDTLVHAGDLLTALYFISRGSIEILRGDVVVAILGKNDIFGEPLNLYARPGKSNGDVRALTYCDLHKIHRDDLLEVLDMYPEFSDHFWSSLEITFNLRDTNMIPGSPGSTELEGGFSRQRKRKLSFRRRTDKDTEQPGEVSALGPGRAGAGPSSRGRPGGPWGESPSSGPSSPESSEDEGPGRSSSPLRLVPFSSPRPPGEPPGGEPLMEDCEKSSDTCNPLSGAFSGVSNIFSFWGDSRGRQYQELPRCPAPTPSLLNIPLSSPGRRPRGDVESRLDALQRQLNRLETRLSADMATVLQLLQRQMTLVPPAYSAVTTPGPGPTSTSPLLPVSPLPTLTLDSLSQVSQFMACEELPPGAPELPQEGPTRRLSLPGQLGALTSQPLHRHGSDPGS
With `CCC(C)[C@H](NC(=O)N1CCCCCC1)C(=O)OC` (stereo partly shown) the “hERG current change (%, negative = inhibition) at 10uM” value was 5.25%.
With `CCN1CC(CNCc2cn(-c3ccc(OC)cc3)nc2-c2ccccc2Cl)CC1=O` (stereo not shown) the “hERG current change (%, negative = inhibition) at 10uM” value was -24.4%.
For `Clc1ccc(-c2cnc3n2CCCCC3)cc1`, the “hERG current change (%, negative = inhibition) at 10uM” value was -46.4%.
In the case of `O=C(NCc1ccccc1)c1ccc2nc(N3CCOCC3)sc2c1`, the “hERG current change (%, negative = inhibition) at 10uM” value is reported as -5.89%.
For `CCOc1cc(/C=C2\SC(=S)N(NS(=O)(=O)c3ccccc3)C2=O)ccc1O`, the “hERG current change (%, negative = inhibition) at 10uM” value was 8.33%.
In the case of `Cc1cc(S(=O)(=O)Nc2ccc(C(=O)NCC(c3ccco3)N3CCCC3)cc2)ccc1F` (stereo not shown), the “hERG current change (%, negative = inhibition) at 10uM” value is reported as -50.6%.
With `COc1ccc(N2C(=O)NC(=O)/C(=C\c3ccc([N+](=O)[O-])s3)C2=O)cc1` the “hERG current change (%, negative = inhibition) at 10uM” value was 13.3%.
For `CCc1nc(SCC(=O)Nc2nnc(CC)s2)c2c(C)c(C)sc2n1`, the “hERG current change (%, negative = inhibition) at 10uM” value was 8.99%.
For `COc1cc(OC)cc(-n2nnnc2SCC(=O)Nc2nc3c(s2)CCCC3)c1`, the “hERG current change (%, negative = inhibition) at 10uM” value was 7.1%.
For `COc1ccc(C(=O)N2CCOCC2)cc1S(=O)(=O)N1CCC(C)CC1`, the “hERG current change (%, negative = inhibition) at 10uM” value was -9.4%.
With `O=C(NCC1COCCO1)C1CCN(S(=O)(=O)c2ccccc2)CC1` (stereo not shown) the “hERG current change (%, negative = inhibition) at 10uM” value was -7.05%.
`Cc1cccc(N(Cc2ccccc2)C(=O)CSC(C)C(=O)Nc2cc(C)on2)c1` (stereo not shown) was tested, and the “hERG current change (%, negative = inhibition) at 10uM” value was -53%.
`COc1ccc(OCCC(=O)OCC(=O)NC(=O)NC2CCCCC2)cc1` was tested, and the “hERG current change (%, negative = inhibition) at 10uM” value was 13.2%.
With `O=C(NC1CCN(C(=S)NCc2ccco2)CC1)c1cccc(F)c1` the “hERG current change (%, negative = inhibition) at 10uM” value was -47.1%.
`COc1ccc(NC(=O)C2CCC(CNS(=O)(=O)c3csc(C(N)=O)c3)CC2)cc1OC` (stereo not shown) was tested, and the “hERG current change (%, negative = inhibition) at 10uM” value was 15.3%.
`COc1ccc(C2=CC3=C(Br)C(=O)C(C)(O)C(=O)C3=CO2)cc1` (stereo not shown) was tested, and the “hERG current change (%, negative = inhibition) at 10uM” value was 11.9%.
For `COC(=O)CSc1nsc(SCC(=O)OC)c1C#N`, the “hERG current change (%, negative = inhibition) at 10uM” value was 5.34%.
For `CNC(=O)Oc1ccc2c(c1)C(=O)c1ccccc1CO2`, the “hERG current change (%, negative = inhibition) at 10uM” value was 6.76%.
For `CCOc1ccccc1NC(=O)CSc1nnc(-c2ccccn2)n1Cc1ccco1`, the “hERG current change (%, negative = inhibition) at 10uM” value was -67.3%.
`N#Cc1ccc(CN2CCN(CC(=O)NCCc3ccc(Cl)cc3Cl)CC2)cc1` was tested, and the “hERG current change (%, negative = inhibition) at 10uM” value was -68.8%.
With `O=C(NC1CCCCC1)C(c1ccc2ncccc2c1)N(Cc1cccs1)C(=O)c1cccs1` (stereo not shown) the “hERG current change (%, negative = inhibition) at 10uM” value was -51.3%.
In the case of `N#Cc1cccc(S(=O)(=O)NCC(=O)NCc2ccc3c(c2)OCO3)c1`, the “hERG current change (%, negative = inhibition) at 10uM” value is reported as 5.51%.
In the case of `COc1ccc(-c2[nH]ncc2CN2CCC(C(=O)c3ccc(F)cc3)CC2)cc1`, the “hERG current change (%, negative = inhibition) at 10uM” value is reported as -76.2%.
For `OC(COc1ccccc1)Cn1c2ccccc2c2ccccc21` (stereo not shown), the “hERG current change (%, negative = inhibition) at 10uM” value was 6%.
`COc1ccc(-n2c(/C=C/c3ccc4c(c3)OCO4)nc3ccccc3c2=O)cc1` was tested, and the “hERG current change (%, negative = inhibition) at 10uM” value was -55.3%.
`COc1ccc(C(NC(=O)c2cccnc2)c2cc(Cl)c3cccnc3c2O)cc1OC` (stereo not shown) was tested, and the “hERG current change (%, negative = inhibition) at 10uM” value was 10.5%.
In the case of `C=C(C)COc1ccc2c(C)c(CCC(=O)NC3CC3)c(=O)oc2c1`, the “hERG current change (%, negative = inhibition) at 10uM” value is reported as -2.92%.
With `CC(=O)N1CCc2cc(S(=O)(=O)NCCC(=O)Nc3cccc(C)c3C)ccc21` the “hERG current change (%, negative = inhibition) at 10uM” value was 0.058%.
With `N#Cc1ccc(S(=O)(=O)N2CCC(C(=O)N3CCN(Cc4ccc5c(c4)OCO5)CC3)CC2)cc1` the “hERG current change (%, negative = inhibition) at 10uM” value was -74.2%.
For `CCOC(=O)c1c(NC(=O)COc2ccccc2F)sc2c1CC(C)(C)NC2(C)C`, the “hERG current change (%, negative = inhibition) at 10uM” value was 5.17%.
`S=C(NC1CCCCC1)NC1CC2CCC(C1)N2Cc1ccccc1` (stereo not shown) was tested, and the “hERG current change (%, negative = inhibition) at 10uM” value was -33.4%.
For `O=S(=O)(Nc1ncccn1)c1ccc(NS(=O)(=O)c2cc(Cl)ccc2Cl)cc1`, the “hERG current change (%, negative = inhibition) at 10uM” value was 31.6%.
With `OC(COc1ccccc1)CN1CCOCC1` (stereo not shown) the “hERG current change (%, negative = inhibition) at 10uM” value was 9.83%.
With `O=C(CSc1nc(=O)n(CCCN2CCOCC2)c2c1CCC2)Nc1ccc(F)cc1` the “hERG current change (%, negative = inhibition) at 10uM” value was -39.5%.
With `NC(=O)C1CCN(C2=C(Cl)C(=O)c3ccccc3C2=O)CC1` the “hERG current change (%, negative = inhibition) at 10uM” value was 13.6%.
For `COc1ccc(CN2CCN(C(=O)c3cccs3)CC2)cc1Br`, the “hERG current change (%, negative = inhibition) at 10uM” value was -24.4%.
For `COc1ccccc1CN1CCCC(C(=O)c2ccccc2SC)C1` (stereo not shown), the “hERG current change (%, negative = inhibition) at 10uM” value was -71.1%.
In the case of `CN1C[C@@H]2C(c3ccccc3)C3(c4cccnc4)CC2(C3)[C@H]1c1ccccc1` (stereo partly shown), the “hERG current change (%, negative = inhibition) at 10uM” value is reported as -46.5%.
In the case of `COc1cc(/C=N/NC(=O)c2nnn(-c3nonc3N)c2C(C)C)ccc1OCc1ccc(F)cc1`, the “hERG current change (%, negative = inhibition) at 10uM” value is reported as 31.1%.
In the case of `COc1cccc(NC(=O)Cc2ccccc2)c1`, the “hERG current change (%, negative = inhibition) at 10uM” value is reported as -3.98%.
`CCCNC(=O)c1cc(C)no1` was tested, and the “hERG current change (%, negative = inhibition) at 10uM” value was 12.6%.
In the case of `CC(C)CN1CCCC(N2CCN(c3cccc(Cl)c3)CC2)C1` (stereo not shown), the “hERG current change (%, negative = inhibition) at 10uM” value is reported as -21.5%.
With `CCCc1cc(=O)[nH]c(SCC(=O)Nc2c(C)cccc2C)n1` the “hERG current change (%, negative = inhibition) at 10uM” value was 6.31%.
